Experimental data reported in article PMC5540273 (PLoS ONE, 2017).

tested on: T1, VEGFR2; details: concentration: 1 μM, replicates: in singlicate; n = 1
T1 construct: gene KDR
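Further: KINOMEscan kinase panel screen.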

Structure (SMILES)	%Inh
COc1ccc(NC(=O)c2ccoc2)cc1-c1ccc(C(=O)NCC2CC2)cc1 [GW810437]	0%
O=C(Nc1n[nH]c2nc(-c3ccccc3O)ccc12)C1CC1 [SB-711880]	0%
CNc1nccc(-c2ccc3c(N)n[nH]c3c2)n1 [GSK2206003]	31%
c1ccc(Oc2ccc(Nc3ccnc4cc(-c5ccc(CN6CCCCC6)o5)ccc34)cc2)nc1 [GW567143]	24%
Cc1ccc(NC(=O)c2ccc(Cl)c(Cl)c2)cc1-c1ccc(C(=O)Nc2ccncc2)cc1 [GSK1398460]	6%
CC(C)(C)c1ccc(C(=O)Nc2cn3cc(-n4ccnc4)ccc3n2)cc1	0%
Cl.Cl.NCC(NC(=O)c1cc(-c2cccnc2)c(-c2ccnc3[nH]ccc23)s1)c1ccccc1 (centres unmarked) [GSK1323434]	0%
Cc1ccc(Nc2ccnc(Nc3ccc(C)c(F)c3)n2)cc1O.Cl [GW582868]	0%
O=C(Nc1n[nH]c2nc(-c3cccc(O)c3)ccc12)C1CC1 [SB-711805]	16%
COc1cccc(NC(=O)NCCNc2ccnc(Nc3ccc(F)cc3)n2)c1 [GSK1379879]	0%
Cc1cc(-c2c(-c3ccc(F)cc3)ncn2CCCN2CCOCC2)nc(N)n1 [SB-222517]	5%
COc1ccc(C)c(Nc2ccnc(Nc3ccc(-c4cnc[nH]4)cc3)n2)c1.Cl [GW784041]	0%
CN(C)CCNS(=O)(=O)c1ccc(-c2ccnc3[nH]ccc23)cc1 [GSK977620]	0%
COc1cccc(CC(=O)N2CCc3cc(-c4cn(C)c5ncnc(N)c45)ccc32)c1 [GSK2608899]	64%
